Measurements published in PubChem BioAssay.
Activity calls are given as the source filed them. Unless noted, no rule for the calls is given here.

Experiments:
[1] = compounds binding Alexa647 anti-His antibody – biochemical, small-molecule microarray, 635 nm fluorescence, artefact control for SMM control protein annotation, primary screen (AID 1128); conditions: higher = more signal;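 also: score merges feature fluorescence with signal-to-noise for each printed compound spot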
[2] = test system: Human papillomavirus type 1a E7 protein (residues 1-88); assay: HPV1a E7 small-molecule binders, primary screen, biochemical, small-molecule microarray, residues 1-88, 635 nm (AID 1129); conditions: small-molecule microarray binding, fluorescence 635 nm; higher = more signal
[3] = biological target: Focal adhesion kinase 1 (Homo sapiens) (UniProt Q05397); assay: PTK2 protein binding on printed compound slides – biochemical, small-molecule microarray, 635/667 nm fluorescence, BSA, DTT, primary screen (AID 1130); conditions: 635 nm fluorescence, higher = more signal;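 also: composite of spot emission at 667 nm and signal to noise over triplicate slides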
[4] = test system: Fibrinogen (Alexa647-labelled); assay: Alexa647-fibrinogen binding to printed small molecules – biochemical, small-molecule microarray, 635/667 nm fluorescence, artefact control for SMM control-protein annotation, profiling panel (AID 1131); conditions: fibrinogen-A647 binding fluorescence, higher = more signal;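 also: z-score merges 667 nm fluorescence with per-spot signal-to-noise over triplicate slides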
[5] = biological target: Follistatin (Homo sapiens) (UniProt P19883); assay: FST protein binding to printed compounds – biochemical, small-molecule microarray, 635/667 nm fluorescence, primary screen (AID 1132); conditions: 635 nm fluorescence, higher = more signal
[6] = biological target: Fibroblast growth factor 2 (Homo sapiens) (UniProt P09038); assay: basic fibroblast growth factor binding to printed compounds – biochemical, small-molecule microarray, 635/667 nm fluorescence, primary screen (AID 1133); conditions: FGF2, fluorescence 635/667, higher = more signal
[7] = JC-1 mitochondrial potential readout, lung cancer cells – cell-based, A549, JC-1 fluorescence, basal, 24 h, 100 nL, profiling panel (AID 1138); conditions: higher = more signal;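 also: A549 lung adenocarcinoma cells under basal conditions with no added stimulus; test concentration not given here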
Lefty1 = Lefty1 protein binding to printed compounds – biochemical, small-molecule microarray, 635/667 nm fluorescence, primary screen (AID 1139); conditions: fluorescence 635/667, higher = more signal
[8] = test system: wheat germ agglutinin (Triticum aestivum), Alexa647-labelled; assay: Alexa647-WGA lectin binding to printed small molecules – biochemical, small-molecule microarray, 635/667 nm fluorescence, artefact control for SMM control-protein annotation, profiling panel (AID 1140); conditions: WGA-A647 binding, 635 nm fluorescence, higher = more signal;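 also: score merges 667 nm feature emission with signal to noise over triplicate slides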
[9] = biological target: Luciferin 4-monooxygenase (Photinus pyralis) (UniProt P08659); assay: inhibition of purified Photinus pyralis luciferase – biochemical, luminescence, purified enzyme, 2006 set, primary screen (AID 1141); conditions: purified firefly luciferase, SteadyGlo luminescence, 30 min; higher = more signal, called active from +8 up or from −8 down;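 also: cell-free assay with purified firefly luciferase at 100 ng per well in PBS; test concentration not given here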
[10] = test system: Wnt5a (protein binding on small-molecule microarray); assay: small molecules binding Wnt5a protein – biophysical, small-molecule microarray, 635/667 nm fluorescence, primary screen (AID 1142); conditions: 635 nm fluorescence, higher = more signal;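 also: fluorescence read at 667 nm with signal to noise per printed feature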
[11] = ATP-based viability of Huh7 replicon cells – cell-based, CellTiter-Glo luminescence, basal, 48 h, cytotoxicity control for HCV replication inhibitor project, primary screen (AID 1143); conditions: higher = more signal, called active from +8 up or from −8 down;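 also: Huh7 hepatoma cells carrying a hepatitis C replication reporter with no stimulus; test concentration not given here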
[12] = Pseudomonas biofilm growth suppression – PAO1 strain, BacTiter-Glo luminescence, LB-PBS, primary screen (AID 1144); conditions: P. aeruginosa PAO1 biofilm, 12 h, higher = more signal
[13] = basal CRE-LacZ reporter activity in PC12 – cell-based, unstimulated, primary screen (AID 1145); conditions: no forskolin, luminescence, 4.5 h, higher = more signal, called active from +8 up or from −8 down
[14] = forskolin-driven CRE-LacZ activity in PC12 – cell-based, CRE-LacZ reporter, forskolin-stimulated, primary screen (AID 1146); conditions: luminescence, 4.5 h, higher = more signal, called active from +8 up or from −8 down;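 also: PC12 cells with 6xCRE LacZ reporter stimulated by forskolin 10 µM; beta-galactosidase reporter signal reflecting CREB driven transcription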
[15] = biological target: Streptavidin (Streptomyces avidinii) (UniProt P22629); assay: compounds binding control protein streptavidin – biophysical, small-molecule microarray, 635/667 nm fluorescence, artefact control for SMM compound annotation, primary screen (AID 1147); conditions: higher = more signal;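 also: signal reflects streptavidin binding to arrayed compounds as a control protein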
[16] = probe aInhba binding on compound microarray – biochemical, small-molecule microarray, 635/667 nm fluorescence, primary screen (AID 1148); conditions: higher = more signal;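 also: score merges 667nm spot fluorescence with signal-to-noise for antibody binding to printed compounds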
Torsin-1A (Homo sapiens) [17] = biological target: Torsin-1A (Homo sapiens) (UniProt O14656); assay: TOR1A wild-type binding on microarray – cell lysate, small-molecule microarray, lysate, 635/667 nm, primary screen (AID 1149); conditions: COS7 hTOR1A-WT lysate, 635 nm fluorescence, higher = more signal
Torsin-1A (Homo sapiens) [18] = biological target: Torsin-1A (Homo sapiens) (UniProt O14656); assay: torsin A mutant lysate binding on microarrays – cell lysate, small-molecule microarray, COS7 lysate, 635/667 nm fluorescence, primary screen (AID 1150); conditions: COS7 hTOR1A mutant lysate, 635 nm fluorescence, higher = more signal;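 also: score pools 667 nm emission and signal to noise measuring lysate protein binding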
[19] = test system: Sonic hedgehog protein (Shh); assay: Sonic hedgehog microarray binding compounds – biochemical, small-molecule microarray, 635/667 nm fluorescence, primary screen (AID 1151); conditions: 635 nm fluorescence, higher = more signal;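 also: Shh protein binding to compounds spotted on small-molecule microarray slides; score combines spot fluorescence intensity with signal-to-noise across triplicate slides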

Chain of Focal adhesion kinase 1 (Homo sapiens) (Q05397 whole entry, looked up): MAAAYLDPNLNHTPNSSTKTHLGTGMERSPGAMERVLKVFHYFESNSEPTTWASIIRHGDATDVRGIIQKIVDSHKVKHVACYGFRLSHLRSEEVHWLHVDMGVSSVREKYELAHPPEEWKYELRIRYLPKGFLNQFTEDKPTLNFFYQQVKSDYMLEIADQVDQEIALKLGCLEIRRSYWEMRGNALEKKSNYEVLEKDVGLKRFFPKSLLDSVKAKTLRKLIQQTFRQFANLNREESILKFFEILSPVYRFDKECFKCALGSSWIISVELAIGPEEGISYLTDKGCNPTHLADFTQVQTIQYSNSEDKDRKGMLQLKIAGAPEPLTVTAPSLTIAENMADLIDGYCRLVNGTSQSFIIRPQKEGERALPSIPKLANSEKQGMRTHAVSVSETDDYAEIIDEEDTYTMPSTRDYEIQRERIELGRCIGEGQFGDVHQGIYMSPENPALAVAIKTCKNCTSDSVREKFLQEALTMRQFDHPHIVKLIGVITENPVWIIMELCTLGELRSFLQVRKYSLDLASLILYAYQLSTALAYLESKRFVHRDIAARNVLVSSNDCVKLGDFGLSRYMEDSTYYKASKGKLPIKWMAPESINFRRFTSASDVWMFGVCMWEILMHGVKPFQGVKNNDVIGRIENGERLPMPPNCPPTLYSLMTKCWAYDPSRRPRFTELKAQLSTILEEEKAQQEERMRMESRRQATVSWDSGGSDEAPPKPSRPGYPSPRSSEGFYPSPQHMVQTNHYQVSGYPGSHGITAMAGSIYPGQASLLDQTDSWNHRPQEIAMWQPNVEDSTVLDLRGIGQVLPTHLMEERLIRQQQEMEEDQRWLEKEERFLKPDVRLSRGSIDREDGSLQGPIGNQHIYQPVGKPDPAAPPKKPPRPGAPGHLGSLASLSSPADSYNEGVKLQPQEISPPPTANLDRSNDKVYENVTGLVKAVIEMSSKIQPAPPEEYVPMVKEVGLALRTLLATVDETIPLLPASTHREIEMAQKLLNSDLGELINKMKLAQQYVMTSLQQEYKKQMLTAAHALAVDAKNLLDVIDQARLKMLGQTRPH
Chain of Streptavidin (Streptomyces avidinii) (P22629 whole entry, looked up): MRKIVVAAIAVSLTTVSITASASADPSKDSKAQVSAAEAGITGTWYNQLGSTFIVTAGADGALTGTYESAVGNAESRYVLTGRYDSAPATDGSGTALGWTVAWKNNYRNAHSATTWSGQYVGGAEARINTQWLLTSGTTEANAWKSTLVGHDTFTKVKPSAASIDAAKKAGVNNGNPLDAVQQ
Chain of Luciferin 4-monooxygenase (Photinus pyralis) (P08659 whole entry, looked up): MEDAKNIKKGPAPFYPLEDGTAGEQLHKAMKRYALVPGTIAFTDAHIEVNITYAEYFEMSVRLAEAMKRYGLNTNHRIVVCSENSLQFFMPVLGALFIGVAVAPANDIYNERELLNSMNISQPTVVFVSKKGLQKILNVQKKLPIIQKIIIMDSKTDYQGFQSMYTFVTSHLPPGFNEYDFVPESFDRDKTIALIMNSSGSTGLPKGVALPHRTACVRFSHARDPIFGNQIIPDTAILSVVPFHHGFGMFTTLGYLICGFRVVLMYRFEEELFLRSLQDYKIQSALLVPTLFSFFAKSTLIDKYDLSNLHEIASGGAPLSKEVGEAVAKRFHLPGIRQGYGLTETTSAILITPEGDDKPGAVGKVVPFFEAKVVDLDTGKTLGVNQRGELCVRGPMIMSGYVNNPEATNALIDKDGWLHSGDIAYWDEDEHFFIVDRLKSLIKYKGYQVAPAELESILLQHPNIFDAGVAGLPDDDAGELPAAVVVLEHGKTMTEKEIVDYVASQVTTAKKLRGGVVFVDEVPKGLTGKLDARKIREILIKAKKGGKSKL
Chain of Follistatin (Homo sapiens) (P19883 whole entry, looked up): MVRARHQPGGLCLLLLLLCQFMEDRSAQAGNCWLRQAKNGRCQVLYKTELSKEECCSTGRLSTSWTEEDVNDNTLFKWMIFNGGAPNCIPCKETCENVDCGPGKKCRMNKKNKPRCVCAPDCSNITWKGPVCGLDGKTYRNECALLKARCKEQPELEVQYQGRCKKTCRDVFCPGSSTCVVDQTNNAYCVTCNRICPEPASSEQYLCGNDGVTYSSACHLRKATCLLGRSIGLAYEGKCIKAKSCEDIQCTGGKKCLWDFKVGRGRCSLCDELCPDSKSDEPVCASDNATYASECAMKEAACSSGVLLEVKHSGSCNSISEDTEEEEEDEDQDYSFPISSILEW
Chain of Torsin-1A (Homo sapiens) (O14656 whole entry, looked up): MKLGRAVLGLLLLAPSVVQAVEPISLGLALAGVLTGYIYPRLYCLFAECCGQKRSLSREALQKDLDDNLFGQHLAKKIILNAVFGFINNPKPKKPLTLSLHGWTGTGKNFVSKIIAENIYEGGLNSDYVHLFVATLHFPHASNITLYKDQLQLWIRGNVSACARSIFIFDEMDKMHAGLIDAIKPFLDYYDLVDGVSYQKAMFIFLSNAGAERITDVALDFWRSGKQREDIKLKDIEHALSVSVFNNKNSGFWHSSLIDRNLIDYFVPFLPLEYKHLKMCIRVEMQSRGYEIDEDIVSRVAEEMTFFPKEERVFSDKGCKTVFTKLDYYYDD
Chain of Fibroblast growth factor 2 (Homo sapiens) (P09038 whole entry, looked up): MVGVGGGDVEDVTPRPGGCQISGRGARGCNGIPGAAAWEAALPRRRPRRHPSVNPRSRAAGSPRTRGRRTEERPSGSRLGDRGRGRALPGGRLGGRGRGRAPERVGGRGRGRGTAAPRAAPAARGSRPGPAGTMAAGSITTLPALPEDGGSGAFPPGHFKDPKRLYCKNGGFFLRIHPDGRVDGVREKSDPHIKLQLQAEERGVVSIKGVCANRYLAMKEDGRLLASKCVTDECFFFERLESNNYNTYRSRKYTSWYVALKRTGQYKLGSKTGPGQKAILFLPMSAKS

SMILES | composite z-score [1] | composite z-score [2] | composite z-score [3] | composite z-score [4] | composite z-score [5] | composite z-score [6] | z-score [7] | composite z-score (Lefty1) | composite z-score [8] | z-score [9] | composite z-score [10] | z-score [11] | z-score [12] | z-score [13] | z-score [14] | composite z-score [15] | composite z-score [16] | composite z-score (Torsin-1A (Homo sapiens) [17]) | composite z-score (Torsin-1A (Homo sapiens) [18]) | composite z-score [19]
CC[C@@H](c1ccccc1)n1c(=O)n2n(c1=O)[C@H]1[C@H](O)[C@@H]3O[C@@H]3C(=NOCC=C(C)CCC=C(C)C)[C@H]1CC2 | 0.592 | 1.1 | 0.301 | 0.417 | 0.708 | 0.55 | 0.0549 | 1.25 | 0.359 | -0.726 (inactive) | 0.33 | -1.53 (inactive) | 0.0433 (inactive) | 1.07 (inactive) | 0.889 (inactive) | -0.124 | -0.0963 | 0.216 | 0.366 | 1.88
C=CCOC(=O)[C@H]1[C@@H]2C(=O)O[C@@H](c3ccccc3)[C@@H](c3ccccc3)N2[C@@H](c2ccc(OCCOC(=O)[C@H]3C[C@H]4C(=O)N[C@@H](Cc5ccccc5)C(=O)N4[C@H]3c3ccc(O)cc3)cc2)[C@]12C(=O)Nc1ccccc12 | 2.22 | 1.13 | 1.23 | 0.51 | 1.46 | 1.67 | -1.58 | 1.46 | 0.654 | -2.01 (inactive) | 0.354 | -0.155 (inactive) | -0.0202 (inactive) | 0.285 (inactive) | -0.231 (inactive) | -0.261 | -0.171 | 0.419 | 0.278 | 1.92
COc1cccc([C@H]2Oc3ccc(OC)cc3C(=NO[C@H](C)c3cn([C@@H]4COC[C@H]4O)nn3)[C@@H]2O)c1 | 0.899 | -0.949 | -0.624 | -0.0637 | -1.16 | -0.805 | -1.16 | -0.601 | 0.0665 | 0.825 (inactive) | -0.104 | -2.16 (inactive) | -0.302 (inactive) | 6.84 (inactive) | 0.258 (inactive) | 1.44 | -0.182 | -0.102 | -0.119 | -0.223
C[C@@H](c1ccccc1)N1C(=O)[C@H]2[C@H]3[C@H](O)[C@H](O)CC(=NNC(=O)OCc4ccccc4)[C@H]3CC[C@H]2C1=O | 0.496 | -0.387 | -0.048 | 0.253 | -0.351 | 0.0573 | -0.118 | -0.211 | -0.105 | 0.502 (inactive) | 0.15 | -0.0242 (inactive) | 0.158 (inactive) | 0.423 (inactive) | -0.0874 (inactive) | 0.0456 | -0.317 | -0.184 | -0.289 | -0.108
COC(=O)[C@H](C)NC(=O)CCC1CC(OC(=O)NCc2cccc3ccccc23)CC2(CCCC(COC(=O)NCCc3ccc(Cl)cc3)O2)O1 (stereo not given in full) | 0.591 | 1.06 | 0.178 | 0.228 | 0.225 | 0.212 | 0.179 | 1.03 | 0.411 | 0.632 (inactive) | -0.173 | -0.006 (inactive) | -0.494 (inactive) | 0.2 (inactive) | 0.45 (inactive) | 0.558 | -0.152 | 0.405 | 0.353 | 0.569
